# In PubChem BioAssay AID1554 (Broad Institute, 2009):
# Among all 300,000 compounds or so, about 520 (0.17%) were called active. The entries come from a sample that favours actives as a whole. Unmarked numbers belong to inactive results. Rule as the data show it: active = inhibition above about 50%; inconclusive = no clear call, values can overlap the other calls; inactive = below that.
# Assay: PubChem AID 1554
# Details: BJeLR (HRASV12) viability, CellTiter-Glo ATP luminescence, 48 h; active compounds read high; concentration not given here
row,Structure (SMILES),inhibition
1,Nc1ccc(-n2nncc2-c2ccco2)cc1,11.6%
2,CSCCC(NC(=O)COc1ccccc1)C(=O)OCCOc1ccc(F)cc1 (stereo unspecified),-6.51%
3,COC(=O)c1ccc(COC(=O)c2c(C)nn(Cc3ccccc3Cl)c2Cl)o1,-0.748%
4,CN1CCN(c2ccc(NC(=O)c3ccccc3)cc2)CC1,-5.43%
5,COc1ccc(C(=O)O)cc1S(=O)(=O)NCc1cccnc1,4.17%
6,Cc1ccc(S(=O)(=O)n2cccc2CO)cc1,-3.34%
7,CCCCCCCCn1c2c(c(=N)c3c1CCC3)CCCC2,24.6%
8,Brc1ccc2ncnc(NCc3cccnc3)c2c1,4.75%
9,Cc1ccc(Nc2cc(C)nc3c(C)ccc([N+](=O)[O-])c23)cc1,-0.482%
10,CC(NC(=O)Cn1cc(C(F)(F)F)cc(Cl)c1=O)c1ccccc1 (stereo unspecified),-4.93%
11,O=C1CC(N2CCN(C(c3ccccc3)c3ccccc3)CC2)C(=O)N1 (stereo unspecified),-3.58%
12,O=C(NCc1ccc2c(c1)OCO2)c1cc2c(s1)CS(=O)(=O)C2,5.68%
13,COc1cc(OC)cc(C(=O)N[C@H](C(=O)OCC(=O)NC(C)c2ccccc2)C(C)C)c1 (stereo partly specified),-3.17%
14,Cc1cc([N+](=O)[O-])nn1Cc1ccc(F)cc1,7.4%
15,COc1ccccc1C1C2=C(COC2=O)Nc2cc3c(cc21)OCO3 (stereo unspecified),71.8% (active)
16,CC(=O)c1ccc(N2Cc3ccccc3C2)cc1,-5.06%
17,COc1ccc(/C=C(\C#N)c2c[nH]c3ccccc23)cc1,52.5% (active)
18,COc1cccc(-c2cc(C(=O)N3CCN(c4ccccc4OC)CC3)no2)c1,-5.2%
19,COCCNS(=O)(=O)c1cc(Br)ccc1OC,-2.67%
20,C=CCc1c(C)nc2cc(-c3ccccc3)[nH]n2c1=O,2.64%
21,COc1ccc(C2=NOC(Cn3nc(C(=O)NCc4ccc5c(c4)OCO5)cc3-c3ccccc3)C2)cc1 (stereo unspecified),8.13%
22,Cc1ccc(CNC(=O)c2cccnc2Cl)cc1,1.72%
23,COc1cc2c(C(=O)N(C)c3cc(Cl)ccc3OC)cn(C)c(=O)c2cc1OC,-4.19%
24,COC(=O)CCSc1cc([N+](=O)[O-])cc2c1c(C1OCCS1)nn2-c1ccccc1 (stereo unspecified),3.81%
25,Cc1c(NC(=O)Nc2cccc([N+](=O)[O-])c2)c(=O)n(-c2ccccc2)n1C,1.78%
26,CCC(=C/c1sc2ccc3ccccc3c2[n+]1C)/C=C1\Sc2ccc3ccccc3c2N1C,60.9% (active)
